According to PubChem BioAssay (NCATS):
The list shows a part of the results. Inconclusive results are not listed. The source made the active and inactive calls. How the source made its calls: active means clear falling dose curves in both reporters; inconclusive means both reporters move, but less clearly or upward; inactive means either reporter flat; the % is the FLuc reporter signal.

Test: Cell-based coincidence reporter assay to measure PMP22 gene transcription in S16 Pmp22-F2sN cells - Confirmatory screen (AID 1508646)
Settings: S16 Schwann cells Pmp22-F2sN, dual luciferase, 24 h; series mostly up to 57.5 µM
From the text: Assay Provider: Jim Inglese Ph.D. National Center for Advancing Translational Science, National Institutes of Health, Rockville, MD CMT is a heterogeneous group of neurological disorders that affect approximately 1 in 2,500 people. In particular, the most common form of CMT, CMT1A is genetically linked to the duplication of the PMP22 gene which leads to Schwann cell overexpression, thus manifesting itself as a typical case of dose-sensitive diseases. To identify small molecule compounds that can mediate the expression of PMP22 we developed a phenotypic assay screening strategy by utilizing genome editing techniques to construct Schwann cell lines containing novel reporter technology to monitor the transcriptional or translational regulation of PMP22. For high sensitivity we use a bioluminescent reporter system embedded in the 3' UTR of the PMP22 gene (S16(c9) Pmp22-F2sN) to identify compounds that inhibit gene expression. […] We can further discriminate the effect of all transcriptionally active molecules on PMP22 translation or stability with an assay that incorporates a short NLuc peptide (HiBiT) at the C-terminus of expressed PMP22 (S16(f8) PMP22-HiBiT) allowing alpha complementation and luminescence detection of membrane-associated PMP22 protein. These assays were screened against the NCATS Sytravon Library Collection. Miniaturization of these assays to 1536-well plate format for quantitative high throughput screening (qHTS) yielded rich data sets immediately from the qHTS assay (S16(c9) Pmp22-F2sN), when compared with data from a cell viability assay (Cell TiterGlo) to identify compounds that decreased the output signals through cellular toxicity to streamline the selection process of actives for subsequent characterization using the HiBiT assay (S16(f8) PMP22-HiBiT).
Cell-based coincidence reporter assay to measure PMP22 gene transcription in S16 Pmp22-F2sN cells PROTOCOL TABLE (format as described by Inglese J, Shamu CE and Guy RK. 2007) SEQUENCE No. (e.g., 1, 2, 3, etc.); PARAMETER (e.g., Cells, Incubation, Reagent, etc.); VALUE and DESCRIPTION. 1. Cells. Add 500-1,000 cells in 4 uL in growth media (DMEM High Glucose, No Phenol Red media + 10% heat-inactivated FBS + 1% Pen/Strep supplemented media) per well into Greiner 1536-well white/solid bottom high base, TC-treated plates. 2. Compounds. Library compounds and controls added at 23nL per well, transferred by Pin Tool. 3. Incubation. Incubate plates at 37C, 5% CO2, 95% RH for 24 h. 4. Reagent. Add 3.5uL Nano-Glo Dual-Luciferase Reporter Assay System reagent 1: Lysis and FLuc reagent per well of Greiner 1536-well plates. 5. Incubation. Incubate plates at room temperature for 10 min., protect from light. 6. Detector. FLuc luminescence measured using CCD-based camera (Viewlux). 7. Reagent. Add 3.5uL Nano-Glo Dual-Luciferase Reporter Assay System reagent 2: Stop&Glo reagent per well of Greiner 1536-well plates. 8. Incubation. Incubate plates at room temperature for 10 min., protect from light. 9. Detector. NLuc luminescence measured using CCD-based camera (Viewlux). NOTES (numbers refer to Sequence numbers above; values are from representative experiments) 6. Luminescence Read #1 (FLuc): Clear filter; Exposure = 10 sec, Gain = High, Speed = Slow, Binning = 2X 9. Luminescence Read #2 (NLuc): Clear filter; Exposure = 1 sec, Gain = High, Speed = Slow, Binning = 2X REFERENCES: 1. Inglese J, Shamu CE and Guy RK, Reporting data from high throughput screening of small molecule libraries, Nature Chemical Biology, 2007, 3(8): 438-441. doi.org/10.1038/nchembio0807-438 2. Yasgar A, Shinn P, Jadhav A, Auld DS, Michael S, Zheng W, Austin CP, Inglese J and Simeonov A, Compound Management for Quantitative High-Throughput Screening. J. Assoc. Lab. Auto., 2008, 13: 79-89. doi: 10.1016/j.jala.2007.12.004
Potency means the concentration at half of the fitted maximal effect.

Row | SMILES | Potency
1 | Cc1cc(OCC(=O)NCC2(N(C)C)CCCCC2)cc(C)c1Cl | inactive
2 | CCCS(=O)(=O)c1ncc(Cl)c(C(=O)Nc2scc(-c3ccccc3)c2C(=O)OCC)n1 | 10.4 µM (active)
3 | COc1ccccc1-c1cc(C(F)(F)F)nc(S(=O)(=O)CCCC(=O)Nc2ccc(F)cc2F)n1 | 15.3 µM (active)
4 | Cc1cc(F)ccc1NS(=O)(=O)c1ccc(-n2cccn2)cc1 | inactive
5 | CCc1ccc(NC(=O)CN2CCSc3ccc(S(=O)(=O)N4CCCC4)cc32)cc1 | inactive
6 | CCOC(=O)C1CCN(C(=O)CSc2c3c(nc4ccc(Cl)cc24)CCCC3)CC1 | 17.3 µM (active)
7 | Cc1ccc(CCNC(=O)C2CCN(c3nnc(-n4cccc4CNc4ccc(C)cc4)s3)CC2)cc1 | 15.1 µM (active)
8 | CCCCOc1ccc(CN2C(=O)C(=O)c3cc(Br)cc(C)c32)cc1OC | 10.9 µM (active)
9 | O=C(c1ccc2c(c1)N(Cc1ccc(F)cc1)C(=O)c1ccccc1S2(=O)=O)N1CCN(c2ccccn2)CC1 | inactive
10 | CCOc1ccc(NC(=O)c2c(NC(=O)Cc3ccccc3)sc3c2CCC(C)C3)cc1 (stereo unspecified) | 16.5 µM (active)
11 | Cc1sc(C2C(C#N)=C(N)N(c3cccc(Cl)c3)C3=C2C(=O)CCC3)cc1CN1CCOCC1 (stereo unspecified) | inactive
12 | COc1ccccc1Nc1c2c(nc3ccc(NC(=O)/C=C/c4cc(OC)c(OC)c(OC)c4)cc13)CCCC2 | 12.2 µM (active)
13 | O=C(CCS(=O)(=O)c1ccccc1)N(Cc1cccnc1)c1nc2c(F)cccc2s1 | 12.3 µM (active)
14 | Cc1ccc(NC(=O)c2nc(S(=O)(=O)Cc3cccc(C)c3)ncc2Cl)cc1 | 13.1 µM (active)
15 | Cc1ccccc1CNC(=O)CSc1nnc(C)c2c(C)n(-c3ccccc3)nc12 | 16.3 µM (active)
16 | COc1cccc(NC(=O)CSC2=Nc3ccccc3C3=NC(CC(=O)NC4CCCCC4)C(=O)N23)c1 (stereo unspecified) | inactive
